Screening data deposited in PubChem by National Center for Advancing Translational Sciences (NCATS).
SMN2 splice up: qHTS Assay for Enhancers of SMN2 Splice Variant Expression; 210,000 tested, 2.8% active; HEK293 SMN2-luciferase splicing reporter, luminescence, 30-36 h; AID 1458, 2008; Potency, µM (top dose mostly 46.1 µM), for the others: at the highest dose activity change, positive = activation, actives largely listed as activators; further: % of control where 0% means no effect; nearly all actives have a fitted effect of over 55% in size
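HEK293 cells carry an SMN2 minigene-luciferase reporter in which exon 7 inclusion puts luciferase in frame. Cells were seeded at 2000 cells/well, attached for 10-12 hours, then exposed to compounds for 30-36 hours at 37C before ONE-Glo luminescence.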
NPC1 promoter act: qHTS Assay for NPC1 Promoter Activators; 320,000 tested, 2.4% active; Potency, µM (top dose mostly 9.22 µM), inactives show at the top dose activation, hits mostly activators; Huh7 NPC1 promoter luciferase reporter, 24 h; further: % of control where 0% means no effect; nearly all actives have a fitted effect of over 60% in size
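Luminescence from an NPC1 promoter-driven luciferase reporter in stably transfected Huh7 cells was measured after 24 h compound treatment at 37 °C, followed by 10 min ambient incubation with luciferase detection reagent.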
Rab9 promoter act: qHTS Assay for Rab9 Promoter Activators; Huh7 Rab9 promoter-luciferase reporter, luminescence, 24 h; Potency, µM (series often up to 9.22 µM), inactives show at the highest dose activation, negative = inhibition, hits mostly activators; 320,000 tested, 2.8% active; further: % of control where 0% means no effect; nearly all actives have a fitted effect of over 60% in size
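Luminescence read-out: Huh7 cells stably expressing Rab9-luciferase, treated 24 h with compound at 37 °C, then lysed with luciferase reagent for 10 min at ambient before reading.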
KinaseGlo FLuc: Counterscreen for Luciferase (Kinase-Glo TM) Inhibition; Luciferin 4-monooxygenase (Photuris pensylvanica), Q27757; 200,000 tested, 0.28% active; Kinase-Glo luciferase, ATP luminescence, 8 min; Potency, µM (top dose mostly 38.3 µM), for the others: at the highest dose activity change, negative = inhibition, usual class: inhibitors; further: on the % scale 0 is the no-effect control and ±100 the full control effect; nearly all actives have a fitted effect of over 60% in size
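Luminescence was the read-out, taken after 8-minute incubation at ambient temperature. Luciferase turned over luciferin with 10 uM ATP in imidazole pH 7.2 buffer containing KCl, MgCl2, Tween 20 and BSA.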
FLuc counter: qHTS profiling assay for firefly luciferase inhibitor/activator using purifed enzyme and Km concentrations of substrates (counterscreen for miR-21 project); Potency, µM (doses to about 57.5 µM), for the others: top-dose activity change, negative = inhibition, hits mostly inhibitors; purified FLuc, Km substrates, luminescence inhibition; Luciferin 4-monooxygenase (Photinus pyralis), P08659; 360,000 tested, 6.9% active; AID 588342, 2011;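 further: plate controls were vehicle for no effect and reference inhibitor for full effect; nearly all actives have a fitted effect of over 55% in size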
Target sequence (P08659 whole entry, looked up): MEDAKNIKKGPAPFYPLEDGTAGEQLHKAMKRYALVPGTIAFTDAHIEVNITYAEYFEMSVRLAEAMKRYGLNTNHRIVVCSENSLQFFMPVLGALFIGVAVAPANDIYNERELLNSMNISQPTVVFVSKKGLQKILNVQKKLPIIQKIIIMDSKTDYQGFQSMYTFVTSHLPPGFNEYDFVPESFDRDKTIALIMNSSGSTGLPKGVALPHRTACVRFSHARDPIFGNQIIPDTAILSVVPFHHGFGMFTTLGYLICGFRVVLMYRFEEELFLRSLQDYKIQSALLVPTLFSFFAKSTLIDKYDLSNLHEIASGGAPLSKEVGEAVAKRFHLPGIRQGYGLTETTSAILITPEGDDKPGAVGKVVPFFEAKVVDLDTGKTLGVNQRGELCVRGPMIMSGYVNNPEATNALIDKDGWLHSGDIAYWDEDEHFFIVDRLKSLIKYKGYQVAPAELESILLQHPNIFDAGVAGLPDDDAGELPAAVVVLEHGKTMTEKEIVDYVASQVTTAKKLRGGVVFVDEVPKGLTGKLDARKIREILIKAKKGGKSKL
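Biochemical qHTS of compounds, final roughly 60 µM downward over six points, against 10 nM purified firefly luciferase using Km concentrations of substrates (10 uM D-luciferin, 10 uM ATP) in Tris acetate pH 7.5 buffer; luminescence output.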
ELG1 genotox: qHTS screen for small molecules that induce genotoxicity in human embryonic kidney (HEK293T) cells expressing luciferase-tagged ELG1; AID 504466, 2011; 330,000 tested, 1.3% active; HEK293T ELG1-luciferase reporter, luminescence, 16 h; Potency, µM (highest dose often 46 µM), for inactives: at the highest dose activity change, positive = activation, actives largely listed as activators; further: % of control where 0% means no effect; nearly all actives have a fitted effect of over 60% in size
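Reporter readout depends on ELG1 protein level, which increases with genetic stress. After 16 hr compound exposure at 37 °C, luciferase activity was quantified using ONE-Glo.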
Active calls of the source: *; ? = inconclusive; / = not tested or not shown. In the library only some 7.4% were active in any assay of this set; here they are far more common. The call rests on the fitted dose curve; in most records, active means well fitted curve in the direction sought with a large enough effect; inconclusive means small, poorly fitted or top-dose-only effect, or another doubt; inactive means no such curve, though single readings can be large; an effect the other way counts as inactive or inconclusive. Potency means the concentration at half of the fitted maximal effect.

SMILES	SMN2 splice up	NPC1 promoter act	Rab9 promoter act	KinaseGlo FLuc	FLuc counter	ELG1 genotox
O=C1CCCC2=C1Sc1ccc(Cl)cc1N2	/	3%	6%	/	-9%	-4%
Cc1ccc(NC(=S)Nc2cccc(-c3n[nH]c(=S)o3)c2)cc1	/	-1%	?	/	17µM*	15%
Cc1nc(S/C(=C/c2ccc(-c3cccc(Cl)c3)o2)C(=O)O)n[nH]1	-23%	0%	4%	-4%	5.4µM*	-4%
CCc1ccc(NC(=O)CCC(=O)c2ccc(C)cc2)cc1	/	-2%	-2%	/	-3%	-2%
C=CCNC(=O)c1ccc(-c2nc(-c3ccc(Cl)cc3Cl)cs2)cc1	4.5µM*	5%	8%	1%	-5%	2%
CC1(c2ccc(NC(=O)c3ccccc3F)cc2)CC1(Cl)Cl (configuration not stated)	/	3.5µM*	2.5µM*	/	8.5µM*	?
O=C(Nc1cccc(Cl)c1)c1cc(N=Nc2ccc([N+](=O)[O-])cc2Cl)ccc1O	/	2%	-15%	/	12µM*	-16%
CN1c2ccccc2C(O)=C(C(=S)Nc2ccccc2)S1(=O)=O	-16%	-1%	-7%	5%	?	-12%
CC(=O)CC(c1ccccc1)S(=O)(=O)c1ccc(C)cc1 (configuration not stated)	5%	-5%	2%	-5%	0%	4%
COc1ccc(Oc2ccc(C(F)(F)F)cc2NC(=O)c2ccc(OC)cc2)cc1	/	-3%	-5%	/	-2%	-4%
O=C(COc1ccccc1Cc1ccccc1)NCCCN1CCOCC1	/	-3%	0%	/	0%	-1%
Cc1oc2ccc(O)c(CN3CCN(C)CC3)c2c1C(=O)Nc1cccc(Cl)c1C	3%	/	/	/	2%	/
O=C(CNC(=O)c1cccs1)OCC(=O)c1ccc(Cl)cc1	/	-3%	-5%	2%	-7%	0%
O=C(COc1ccc2c(c1)CCC2)Nc1ccccn1	/	4µM*	3.2µM*	/	0.17µM*	?
O=C(COc1ccccc1)Nc1cccc(-c2cn3cccnc3n2)c1	/	14%	?	/	15µM*	-7%
O=C(CN1CCN(c2nc(-c3ccccc3)cs2)CC1)Nc1ccc2c(c1)OCO2	-16%	-4%	0%	0%	7%	1%
Cc1ccc(Nc2ccc(NCc3ccccc3)nn2)cc1C	?	14%	20%	-11%	17µM*	?
O=C(NNC(=O)c1cccc(C(F)(F)F)c1)c1ccncc1	/	1%	-4%	/	-11%	2%
COc1cc(NC(=O)c2ccc3c(c2)OCO3)ccc1NC(=O)C(C)C	-19%	18%	4%	-7%	15µM*	9%
Cc1cccc(NC(=O)c2ccc(NC(=O)c3ccccc3Br)cc2)c1	/	2%	-1%	/	-17%	-15%
CCOc1ccccc1-n1nnnc1SCc1nc2ccccc2s1	-28%	14%	17%	-2%	13µM*	-4%
Cn1c(SCc2ccccc2F)nnc1-c1ccccn1	11µM*	4µM*	2.2µM*	-5%	?	?
CCN(C(=O)c1cc2cc3ccc(C)cc3nc2o1)c1ccc(OC)cc1	-35%	2%	-3%	0%	?	15%
CCCc1cc2c(=O)c(-c3ccccn3)coc2cc1OC	?	2µM*	1.6µM*	0%	4.8µM*	?
O=C(COC(=O)CN1C(=O)NC2(CCCC2)C1=O)NCc1ccc(Cl)cc1Cl	/	/	/	/	/	13%
SMILES	SMN2 splice up	NPC1 promoter act	Rab9 promoter act	KinaseGlo FLuc	FLuc counter	ELG1 genotox
COC(=O)c1cnn(-c2ccccc2)c1N	/	18%	11%	/	-3%	2%
CC(C)(C)c1cc(NCc2ccccn2)n2ncc(-c3ccccc3)c2n1	/	23%	17%	/	17µM*	-2%
O=C(c1cc2ccccc2oc1=O)N(Cc1ccccc1F)C1CCS(=O)(=O)C1 (configuration not stated)	/	24%	?	/	17µM*	?
CCOc1ccc(-c2cn(-c3ccc(OC)cc3)c(SC)n2)cc1	11µM*	?	4µM*	-4%	5.4µM*	?
Cc1ccc(S(=O)(=O)N2CCOCC2)cc1C(=O)OCC(=O)c1ccc(Br)cc1	/	0%	-4%	/	3.8µM*	-3%
Cc1csc(N/N=C/c2ccccc2F)n1	/	12%	3%	/	6µM*	?
O=C(O)c1ccc(-c2cccc([N+](=O)[O-])c2)o1	/	-1%	0%	/	-16%	-3%
Cc1ccccc1N(CC(=O)Nc1ccc(F)cc1)S(C)(=O)=O	-2%	-2%	-1%	-3%	2%	2%
CC(C)(C)c1ccc(-c2nc(N)nc(N)n2)cc1	/	?	?	/	2.1µM*	?
Cc1ccc(-c2nnc(SCc3ccccc3C#N)o2)cc1	2.2µM*	/	/	/	0.34µM*	/
CCOC(=O)C1CCN(C(=O)CCCn2nc(C)c3c(C)n(-c4ccc(C)cc4)nc3c2=O)CC1	/	-3%	-11%	/	0%	-1%
Cc1cccc(-c2cc(C(=O)NCc3ccccn3)c3ccccc3n2)c1	12%	9%	17%	1%	8.5µM*	-2%
O=C(/C=C/c1cccs1)N1CCC2(CC1)Oc1ccc(Cl)cc1C(=O)C21CC(c2ccccc2)=NO1 (configuration not stated)	/	-3%	-4%	/	5%	0%
CCCOC(=O)c1cccc(NC(=O)CSc2nnc3cc(C)c4ccccc4n23)c1	/	/	/	/	-6%	/
O=C(NCCc1cnc[nH]1)c1ccc(-c2ccccc2)cc1	/	16%	16%	/	?	4%
O=C(COc1ccccc1Cl)Nc1ccc(-c2nc3ccccc3s2)cc1	0.79µM*	/	/	/	-2%	/
